For some of these results: Entries with a potency or affinity are not part of this list.

Holding throughout (parameters): scale not given: direction of the effect not stated beside the values
Test [1] addresses Protein translocase subunit SecA (Escherichia coli (strain K12)) (UniProt P10408). The test can be described thus: Assay to Identify E. coli SecA ATPase Inhibitors. It is filed as functional. The following applies: 30 µM.
Test [2] addresses T1, Ubiquitin-activating enzyme e1, putative (Leishmania donovani (strain BPK282A1)) (UniProt E9BSI1).
T1 sequence (whole entry): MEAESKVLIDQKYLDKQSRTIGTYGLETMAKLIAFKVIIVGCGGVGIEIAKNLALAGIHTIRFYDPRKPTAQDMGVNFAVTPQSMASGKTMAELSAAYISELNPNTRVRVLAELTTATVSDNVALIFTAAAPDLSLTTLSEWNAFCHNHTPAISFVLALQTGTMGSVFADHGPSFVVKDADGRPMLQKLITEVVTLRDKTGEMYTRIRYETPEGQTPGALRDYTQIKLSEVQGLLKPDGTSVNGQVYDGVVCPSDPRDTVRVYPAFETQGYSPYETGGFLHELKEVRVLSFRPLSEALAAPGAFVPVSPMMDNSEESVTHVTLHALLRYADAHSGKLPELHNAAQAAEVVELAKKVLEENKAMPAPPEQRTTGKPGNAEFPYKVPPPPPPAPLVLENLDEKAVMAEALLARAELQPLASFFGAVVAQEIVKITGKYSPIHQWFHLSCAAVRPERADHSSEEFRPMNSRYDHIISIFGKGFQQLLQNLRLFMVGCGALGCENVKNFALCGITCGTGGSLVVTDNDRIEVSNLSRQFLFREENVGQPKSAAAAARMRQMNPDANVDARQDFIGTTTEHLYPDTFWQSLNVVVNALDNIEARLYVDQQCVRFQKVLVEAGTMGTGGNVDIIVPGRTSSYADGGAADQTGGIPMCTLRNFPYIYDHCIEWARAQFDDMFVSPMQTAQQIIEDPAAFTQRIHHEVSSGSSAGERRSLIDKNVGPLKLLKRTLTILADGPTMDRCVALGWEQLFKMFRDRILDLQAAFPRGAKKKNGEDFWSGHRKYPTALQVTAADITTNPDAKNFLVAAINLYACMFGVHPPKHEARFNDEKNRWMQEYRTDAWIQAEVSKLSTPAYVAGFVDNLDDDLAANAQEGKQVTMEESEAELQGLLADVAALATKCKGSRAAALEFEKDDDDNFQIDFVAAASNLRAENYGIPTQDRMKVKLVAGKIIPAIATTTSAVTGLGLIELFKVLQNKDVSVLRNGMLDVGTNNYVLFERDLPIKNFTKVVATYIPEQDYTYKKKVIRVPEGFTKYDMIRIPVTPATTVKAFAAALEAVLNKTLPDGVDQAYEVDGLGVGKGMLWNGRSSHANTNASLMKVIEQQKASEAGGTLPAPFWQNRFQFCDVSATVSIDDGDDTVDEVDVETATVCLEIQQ
Briefly: Leishmania donovani Ubiquitin Activating Enzyme (LdE1). As to conditions: 30 µM. It is filed as functional.

Test [3] concerns the target AMP-activated protein kinase, AMPK (Homo sapiens) (UniProt P54646+O43741+P54619+Q9UGJ0+Q9Y478+Q13131+Q9UGI9). Briefly: AMP-dependent Kinase enzyme assay. An in vitro enzyme assay that detects ADP turnover that is directly proportional to AMPK activity. This uses naive AMPK that is activated during the assay with MK-8722. Format: functional. The following applies: 30 µM.

Test [4] concerns the target Sialic acid-binding Ig-like lectin 9 (Homo sapiens) (UniProt Q9Y336). Briefly: Hs-Siglec9 ALPHAscreen SOP 20170721. As to conditions: 10 µM. (Bead proximity is the source of the signal in Alpha formats.)
A further test deals with Trypanosoma cruzi. The test can be described thus: Trypanosoma cruzi phosphomannomutase and mannose-1-phosphate guanylyltransferase assay. It is filed as functional. The following applies: 10 µM.
Test [5] has as its target T2, Arginase-2, mitochondrial (Homo sapiens) (UniProt P78540).
T2 sequence (whole entry): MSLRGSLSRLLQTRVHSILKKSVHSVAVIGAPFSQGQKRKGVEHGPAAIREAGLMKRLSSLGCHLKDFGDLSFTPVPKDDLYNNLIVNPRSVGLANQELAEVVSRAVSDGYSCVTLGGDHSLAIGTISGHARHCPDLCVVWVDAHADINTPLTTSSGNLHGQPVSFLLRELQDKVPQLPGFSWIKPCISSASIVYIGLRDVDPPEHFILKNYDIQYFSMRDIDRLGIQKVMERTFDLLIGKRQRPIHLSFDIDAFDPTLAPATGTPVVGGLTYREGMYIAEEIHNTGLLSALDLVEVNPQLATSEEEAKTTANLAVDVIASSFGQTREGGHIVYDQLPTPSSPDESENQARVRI
Briefly: in vitro enzyme assay to detect the production of urea directly proportional to the activity of Arginase II. Note: in the data most compounds retested in dose-response had high values. It is filed as functional. As to conditions: 33.3 µM.

The target of test [6] is T3, Proteasome subunit beta (Trypanosoma cruzi) (UniProt O96673).
T3 sequence (whole entry): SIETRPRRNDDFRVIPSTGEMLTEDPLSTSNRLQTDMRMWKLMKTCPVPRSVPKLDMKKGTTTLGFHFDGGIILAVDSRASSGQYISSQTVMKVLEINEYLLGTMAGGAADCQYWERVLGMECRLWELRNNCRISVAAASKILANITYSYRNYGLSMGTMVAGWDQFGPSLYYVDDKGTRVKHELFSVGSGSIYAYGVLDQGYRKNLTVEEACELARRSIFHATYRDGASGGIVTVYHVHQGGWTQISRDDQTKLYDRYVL
The test can be described thus: Trypanosoma cruzi proteasome chymotrypsin-like activity (TcProtChymo) assay. Note: in the data most compounds retested in dose-response had high values. It is filed as functional. As to conditions: 9.37 µM.

For a further test, the species on record is Homo sapiens. Briefly: To identify inhibition of the IFN signalling (Jak-Stat) pathway via expression of an eGFP reporter gene under the control of an IFN-stimulated response element (ISRE) containing MxA promoter. Format: functional. The following applies: 30 µM. For orientation: Reporter assays use an easily measured gene product as a stand-in for the process of interest.

In test [7] the target is T4, Tyrosyl-tRNA synthetase, putative (Trypanosoma cruzi (strain CL Brener)) (UniProt Q4DSP6).
T4 sequence (whole entry): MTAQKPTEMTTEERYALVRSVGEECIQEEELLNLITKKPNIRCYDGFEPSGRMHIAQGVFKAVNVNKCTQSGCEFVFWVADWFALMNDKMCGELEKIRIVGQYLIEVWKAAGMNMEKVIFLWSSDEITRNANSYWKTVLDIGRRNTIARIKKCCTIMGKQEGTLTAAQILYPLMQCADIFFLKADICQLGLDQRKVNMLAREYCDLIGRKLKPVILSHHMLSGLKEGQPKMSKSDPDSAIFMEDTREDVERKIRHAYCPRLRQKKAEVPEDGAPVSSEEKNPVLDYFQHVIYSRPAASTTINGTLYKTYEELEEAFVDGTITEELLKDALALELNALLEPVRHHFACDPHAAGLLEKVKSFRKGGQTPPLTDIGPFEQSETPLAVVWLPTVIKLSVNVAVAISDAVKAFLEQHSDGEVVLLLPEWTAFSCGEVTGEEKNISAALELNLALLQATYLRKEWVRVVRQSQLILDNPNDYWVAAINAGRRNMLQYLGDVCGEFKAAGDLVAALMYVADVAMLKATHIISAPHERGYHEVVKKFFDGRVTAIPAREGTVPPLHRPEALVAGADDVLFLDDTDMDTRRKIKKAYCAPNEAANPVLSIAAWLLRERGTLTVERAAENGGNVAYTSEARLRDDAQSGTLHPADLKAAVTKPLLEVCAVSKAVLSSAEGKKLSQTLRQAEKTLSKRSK
The test can be described thus: Trypanosoma cruzi tyrosyl tRNA synthetase (TcYRS) _High Tyrosine SOP. Note: in the data most compounds retested in dose-response had high values. The following applies: 30 µM. It is filed as functional.

Test [8] addresses T4, Tyrosyl-tRNA synthetase, putative (Trypanosoma cruzi (strain CL Brener)). Briefly: Trypanosoma cruzi tyrosyl tRNA synthetase (TcYRS) SOP. As to conditions: 30 µM. It is filed as functional.
The target in test [9] is Chromo domain-containing protein 1 (Saccharomyces cerevisiae (strain ATCC 204508 / S288c) (Baker's yeast)) (UniProt P32657). Briefly: ScCHD-1 Enzyme Inhibition Assay. Note: in the data most compounds retested in dose-response had high values. The following applies: 30 µM. Format: functional.
Sequence of Chromo domain-containing protein 1 (Saccharomyces cerevisiae (strain ATCC 204508 / S288c) (Baker's yeast)) (P32657 whole entry, the tested form may be a part): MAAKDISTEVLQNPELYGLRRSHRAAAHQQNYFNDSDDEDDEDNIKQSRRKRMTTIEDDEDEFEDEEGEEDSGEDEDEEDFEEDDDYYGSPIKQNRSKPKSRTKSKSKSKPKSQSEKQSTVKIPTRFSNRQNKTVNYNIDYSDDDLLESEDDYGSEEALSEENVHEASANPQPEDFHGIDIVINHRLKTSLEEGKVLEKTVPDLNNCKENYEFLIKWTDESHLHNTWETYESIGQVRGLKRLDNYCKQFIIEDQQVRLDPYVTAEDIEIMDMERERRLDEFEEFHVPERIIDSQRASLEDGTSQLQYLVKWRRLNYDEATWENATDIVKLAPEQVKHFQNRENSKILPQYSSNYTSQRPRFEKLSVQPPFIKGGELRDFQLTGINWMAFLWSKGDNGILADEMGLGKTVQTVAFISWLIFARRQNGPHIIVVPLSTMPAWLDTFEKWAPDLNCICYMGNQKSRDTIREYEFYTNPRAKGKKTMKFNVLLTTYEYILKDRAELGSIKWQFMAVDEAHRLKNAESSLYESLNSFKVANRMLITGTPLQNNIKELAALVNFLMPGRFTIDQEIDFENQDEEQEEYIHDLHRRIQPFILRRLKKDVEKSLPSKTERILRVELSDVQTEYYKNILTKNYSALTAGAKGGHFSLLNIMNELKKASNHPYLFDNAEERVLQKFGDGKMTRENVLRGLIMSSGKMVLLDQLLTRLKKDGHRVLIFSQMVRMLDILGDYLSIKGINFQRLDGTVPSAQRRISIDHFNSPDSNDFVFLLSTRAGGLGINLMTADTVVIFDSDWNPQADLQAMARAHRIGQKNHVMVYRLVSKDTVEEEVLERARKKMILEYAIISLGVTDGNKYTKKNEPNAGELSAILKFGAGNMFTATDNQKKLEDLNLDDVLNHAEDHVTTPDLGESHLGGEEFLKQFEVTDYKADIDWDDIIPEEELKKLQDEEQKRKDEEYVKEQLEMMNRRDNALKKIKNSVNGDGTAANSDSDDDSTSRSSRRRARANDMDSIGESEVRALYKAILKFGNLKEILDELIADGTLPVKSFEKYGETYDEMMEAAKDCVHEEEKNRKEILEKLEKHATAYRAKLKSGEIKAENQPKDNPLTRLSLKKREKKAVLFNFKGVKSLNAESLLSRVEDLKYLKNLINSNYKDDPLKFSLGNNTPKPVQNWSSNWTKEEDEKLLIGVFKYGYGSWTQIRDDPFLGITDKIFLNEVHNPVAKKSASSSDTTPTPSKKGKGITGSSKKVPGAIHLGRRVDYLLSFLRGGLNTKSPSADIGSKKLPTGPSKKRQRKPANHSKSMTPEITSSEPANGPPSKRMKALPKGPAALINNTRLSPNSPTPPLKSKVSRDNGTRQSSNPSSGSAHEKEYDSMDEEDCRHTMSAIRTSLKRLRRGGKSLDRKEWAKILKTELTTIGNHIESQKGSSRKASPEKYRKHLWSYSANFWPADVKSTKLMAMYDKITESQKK

Sequence of Protein translocase subunit SecA (Escherichia coli (strain K12)) (P10408 whole entry): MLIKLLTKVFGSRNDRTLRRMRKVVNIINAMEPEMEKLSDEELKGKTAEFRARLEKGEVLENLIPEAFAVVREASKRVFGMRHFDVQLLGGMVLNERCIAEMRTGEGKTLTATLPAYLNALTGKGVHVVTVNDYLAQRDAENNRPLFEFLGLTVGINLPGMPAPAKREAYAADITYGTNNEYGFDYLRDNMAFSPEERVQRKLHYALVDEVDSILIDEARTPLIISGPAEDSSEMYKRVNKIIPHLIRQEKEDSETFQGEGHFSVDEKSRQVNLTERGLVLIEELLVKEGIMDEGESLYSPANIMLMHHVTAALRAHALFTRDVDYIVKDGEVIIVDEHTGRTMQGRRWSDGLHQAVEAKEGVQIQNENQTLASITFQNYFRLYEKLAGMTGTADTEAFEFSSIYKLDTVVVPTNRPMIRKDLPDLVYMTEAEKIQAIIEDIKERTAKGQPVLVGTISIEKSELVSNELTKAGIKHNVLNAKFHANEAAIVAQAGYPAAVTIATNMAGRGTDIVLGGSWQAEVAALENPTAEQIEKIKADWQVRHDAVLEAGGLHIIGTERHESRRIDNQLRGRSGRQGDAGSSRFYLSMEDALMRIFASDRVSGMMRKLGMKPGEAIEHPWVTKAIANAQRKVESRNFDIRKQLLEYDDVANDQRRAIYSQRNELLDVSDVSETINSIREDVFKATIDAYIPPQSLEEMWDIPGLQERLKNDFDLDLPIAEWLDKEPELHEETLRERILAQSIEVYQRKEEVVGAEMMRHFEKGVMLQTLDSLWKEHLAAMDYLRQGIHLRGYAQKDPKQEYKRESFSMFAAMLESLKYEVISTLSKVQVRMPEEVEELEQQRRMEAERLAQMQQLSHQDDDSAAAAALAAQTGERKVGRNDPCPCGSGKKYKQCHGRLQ
Sequence of Sialic acid-binding Ig-like lectin 9 (Homo sapiens) (Q9Y336 whole entry): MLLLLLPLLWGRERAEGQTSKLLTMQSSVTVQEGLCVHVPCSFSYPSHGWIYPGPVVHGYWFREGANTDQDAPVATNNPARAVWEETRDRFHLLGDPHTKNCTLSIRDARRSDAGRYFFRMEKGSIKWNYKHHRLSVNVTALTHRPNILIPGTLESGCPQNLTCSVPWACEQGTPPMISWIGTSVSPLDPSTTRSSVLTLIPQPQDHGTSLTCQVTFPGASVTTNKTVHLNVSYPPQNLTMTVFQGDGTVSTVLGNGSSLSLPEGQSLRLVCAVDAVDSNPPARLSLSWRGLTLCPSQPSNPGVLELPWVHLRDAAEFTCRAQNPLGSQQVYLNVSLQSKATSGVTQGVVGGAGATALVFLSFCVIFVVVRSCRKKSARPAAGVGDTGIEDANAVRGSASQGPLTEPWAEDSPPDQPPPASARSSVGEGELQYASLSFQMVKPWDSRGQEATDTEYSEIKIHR

Turning to `c1cnn(CC2CCCN2c2ncnc3ccsc23)c1` (stereo unspecified), the Percent Effect in test [1] is -0.167%; in test [2], 13.5%; in test [3] it was 3.45%; in test [4], -4.74%; in the test on Trypanosoma cruzi it was -8.08%; in test [5], 6.84%. The Percent Effect in [6] is 8.8%; in the test filed under Homo sapiens, 53.8%; in test [7], 7.92%; in [8], 18.3%; in [9], -4.66%.

On to `CSCC[C@H](NC(=O)Cn1ccc2c(Cl)cccc21)C(=O)O`, for which the Percent Effect in [1] is 0.448%; in test [2], 12%; in test [3], 2.92%; in [4], 2.75%; in the test on Trypanosoma cruzi, -3.93%; in test [5], -6.87%. Besides, the Percent Effect in [6] was 15.2%; in the test filed under Homo sapiens it was -1.36%; in test [7], 3.17%; in test [8], 7.69%; in [9], -6.56%.

Regarding `COCCN1C[C@@H](C)[C@@]2(COCCN(C(=O)c3cnc(C)cn3)C2)C1`, the Percent Effect in test [1] is 0.144%; in test [2], 10.7%; in [3] it was 6.23%; in [4] it was 3.86%; in the test on Trypanosoma cruzi it was -3.28%; in test [5] it was -21.3%. Further, the Percent Effect in test [6] was 12.7%; in the test filed under Homo sapiens it was -11.1%; in test [7] it was -5.21%; in [8], 12.5%; in [9], -6.61%.

Take `Cc1cc(C(=O)N2CCCC(c3noc(C)n3)C2)[nH]n1` (stereo unspecified): the Percent Effect was -10.3% in [1]; 15.2% in test [2]; -4.15% in test [3]; 16.6% in test [4]; 10.3% with Trypanosoma cruzi; -3.04% in [5]. Also, the Percent Effect is -2.21% in test [6]; 12.9% in the test filed under Homo sapiens; 8.37% in test [7]; 21.5% in test [8]; -9.72% in test [9].

As for `CC(C)C(=O)N1CCCC(c2cc(C(F)F)n3ncnc3n2)C1` (stereo unspecified), the Percent Effect in test [1] is -6.98%; in test [2], 4.05%; in [3], 6.16%; in test [4], -5.54%; in the test on Trypanosoma cruzi it was -4.94%; in [5], -6.73%. Further, the Percent Effect in test [6] is 4.21%; in the test filed under Homo sapiens it was 18%; in test [7] it was -3.23%; in [8], 1.3%; in test [9], -0.33%.

With `Cc1ccc([C@@H]2CN(S(=O)(=O)N(C)C)C[C@H]2N(C)C)cc1`, the Percent Effect in test [1] was -5.32%; in [2], 13.5%; in test [3], -7.05%; in [4], 37%; with Trypanosoma cruzi it was 3.42%; in test [5] it was 45.9%. Further, the Percent Effect was 8.84% in [6]; -3.64% in the test filed under Homo sapiens; 4.3% in test [7]; 11.1% in test [8]; -14.3% in test [9].

Take `Cc1ccc(C(=O)NC(CN2CCCC2=O)c2ccccc2)c(=O)[nH]1` (stereo unspecified): the Percent Effect in test [1] was -4.18%; in test [2] it was 21.9%; in test [3] it was -6.93%; in [4], 17.4%; in the test on Trypanosoma cruzi, 5.88%; in [5] it was 29.6%. For the same compound, the Percent Effect in test [6] was 9.23%; in the test listed under Homo sapiens, 2.33%; in test [7], 5.38%; in [8] it was 15%; in [9], -5.93%.

As for `Cn1nc(C(=O)N2CCCCC2c2nc3cc(F)ccc3[nH]2)ccc1=O` (stereo unspecified), the Percent Effect in [1] was -6.48%; in [2] it was 15.3%; in test [3], -16.2%; in [4] it was 39.4%; in the test on Trypanosoma cruzi, 10.6%; in test [5], 3.97%. In addition, the Percent Effect was 9.82% in [6]; -6.87% in the test listed under Homo sapiens; 2.1% in test [7]; 17.9% in test [8]; -10.9% in test [9].

On to `CCCSCC(=O)NS(=O)(=O)c1ccc2c(c1)OCCO2`, for which the Percent Effect was -2.66% in [1]; -2.63% in [2]; 5.73% in test [3]; 7.23% in [4]; 1.5% in the test with Trypanosoma cruzi; 3.45% in [5]. The Percent Effect in [6] is 2.34%; in the test listed under Homo sapiens, -0.713%; in [7], 1.47%; in test [8], 0%; in test [9], -4.12%.

As to `O=C(NCCc1csc(N2CCCC2)n1)N(C1CCCC1)C1CC1`, the Percent Effect is 0.399% in test [1]; -5.33% in [2]; -9.08% in [3]; 16% in test [4]; -1.66% in the test on Trypanosoma cruzi; 2.08% in test [5]. Further, the Percent Effect in [6] is 27.4%; in the test filed under Homo sapiens it was 6.62%; in test [7] it was 12.6%; in [8], 11.1%; in test [9], -6.87%.

Consider `Cc1nccn1CC1CCCN1S(=O)(=O)Cc1ccccc1F` (stereo unspecified), for which the Percent Effect in test [1] was -5.1%; in [2], 22.8%; in test [3], 1.28%; in [4], -4.39%; in the test on Trypanosoma cruzi, -1.79%; in test [5] it was 1.14%. Besides, the Percent Effect is 2.05% in [6]; 13.2% in the test filed under Homo sapiens; 4.43% in test [7]; 21.5% in test [8]; -7.01% in test [9].

The values are drawn from ChEMBL document CHEMBL3988442, “University of Dundee, Small-Polar-MMV Screening Library” (2021).
